Experimental findings from PubChem BioAssay (NCI) are described below.

Each structure is given as a SMILES string. The panel holds about 83,000 compounds, 20% with a hit somewhere; the sample as a whole holds those more often.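 The endpoint reported here, percent growth, reads 100 for growth as untreated, 0 for no net growth and -100 for all cells dead.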 Unmarked numbers belong to inactive results. The source made the active and inactive calls. The calls were made as follows: active = growth percent below 10; inactive = the rest.

Some test systems named below: SK-MEL-2 melanoma; EKVX NSCLC; SN12C renal; UO-31 renal; TK-10 renal; ACHN renal; CAKI-1 renal; A498 renal; CCRF-CEM leukemia; MOLT-4 leukemia.
What all share (assay): NCI-60 one-dose screen, 48 h (100 = growth as untreated, 0 = no growth, -100 = all killed)
Common to all, as to details: 10 µM unless noted

Regarding `N#Cc1c(-c2cccc(Cl)c2Cl)cc(-c2c[nH]c3ccccc23)[nH]c1=O`, the growth is 87.7% in the assay on SK-MEL-2 melanoma; 53% in the assay on EKVX NSCLC; 53.6% in the assay with SN12C renal; 43.1% in the assay on UO-31 renal; 108% with TK-10 renal; 59% with ACHN renal. Also, the growth in the assay with CAKI-1 renal is 53%; with A498 renal, 128%; in the assay with CCRF-CEM leukemia it was 33.1%; in the assay on MOLT-4 leukemia, 41%.
In the case of `CC12CC[C@@H]3[C@]4(C)COC(c5cn[nH]c5-c5ccc(Br)cc5)O[C@@H]4CC[C@@]3(C)[C@@H]1CC(C1=CCOC1=O)O2` (stereo not given in full), the growth in the assay on SK-MEL-2 melanoma is 52.4%; in the assay with EKVX NSCLC, 43.2%; in the assay on SN12C renal, 57.5%; in the assay on UO-31 renal it was 25.1%; with TK-10 renal it was 54.6%; in the assay with ACHN renal, 47%. Besides, the growth was 43.3% with CAKI-1 renal, 97.8% in the assay on A498 renal, 51.4% in the assay with CCRF-CEM leukemia and -0.166% (active) in the assay with MOLT-4 leukemia.
With `CCCCc1c(Nn2cnnn2)no[n+]1[O-]`, the growth with SK-MEL-2 melanoma was 80.1%; with EKVX NSCLC it was 54.2%; in the assay with SN12C renal it was 42.4%; in the assay on UO-31 renal, 28.4%; in the assay with TK-10 renal, 96.5%; with ACHN renal, 54.9%. Also, the growth in the assay with CAKI-1 renal is 39.5%; in the assay with A498 renal, 79.2%; in the assay on CCRF-CEM leukemia it was 31.6%; with MOLT-4 leukemia it was 23%.
As to `O=C(/C=C/c1ccc(-c2ccccc2)cc1)c1nc2ccccc2n1Cc1ccc(Br)cc1`, the growth was 65.8% in the assay with SK-MEL-2 melanoma; 52.3% with EKVX NSCLC; 77.2% in the assay with SN12C renal; 46.3% with UO-31 renal; 35.3% with TK-10 renal; 32.7% in the assay with ACHN renal. The growth with CAKI-1 renal was 50.4%; in the assay with A498 renal, 104%; in the assay on CCRF-CEM leukemia it was 11.1%; in the assay with MOLT-4 leukemia, -14.4% (active).
With `Cc1ccc(C2CC(c3ccc(S(=O)(=O)NCCNc4nc(Nc5ccc(F)cc5)nc(N(C)C)n4)cc3)=Nc3c(N)nc(N)nc3N2)cc1` (stereo not given), the growth in the assay with SK-MEL-2 melanoma was 76.9%; in the assay on EKVX NSCLC it was 62.7%; with SN12C renal it was 74.2%; with UO-31 renal it was 67.4%; in the assay with TK-10 renal, 96.5%; with ACHN renal, 61%. Also, the growth with CAKI-1 renal is 76.9%; in the assay with A498 renal it was 89.2%; with CCRF-CEM leukemia, 18.4%; in the assay with MOLT-4 leukemia it was 4.77% (active).
Take `COc1cc2c(c(OC)c1OC)C(=O)CC(c1cccc(NC(=O)c3cc(N)ccc3Cl)c1)O2` (stereo not given): the growth with SK-MEL-2 melanoma was 32.7%; in the assay with EKVX NSCLC it was 78.7%; in the assay on SN12C renal, 64.6%; in the assay with UO-31 renal, 51.5%; in the assay on TK-10 renal it was 106%; with ACHN renal it was 50.6%. Moreover, the growth with CAKI-1 renal was 50.3%; in the assay on A498 renal it was 105%; with CCRF-CEM leukemia, 22.5%; in the assay with MOLT-4 leukemia, 21.5%.
For the molecule `CSc1ccccc1NC(=O)c1ccc2nn(/C(C#N)=C/c3ccccn3)nc2c1`, the growth in the assay with SK-MEL-2 melanoma was -67% (active); in the assay with EKVX NSCLC it was -98.5% (active); with SN12C renal it was -59.2% (active); in the assay with UO-31 renal, -100% (active); in the assay on TK-10 renal it was -98.4% (active); in the assay with ACHN renal it was -99% (active). In addition, the growth is -87.3% (active) with CAKI-1 renal, 93.7% in the assay with A498 renal, -34.7% (active) in the assay with CCRF-CEM leukemia and -22.3% (active) with MOLT-4 leukemia.
As to `Cc1occc1C(=O)NN1C(=O)/C(=C/C=C/c2ccc([N+](=O)[O-])o2)SC1=S`, the growth was -71.8% (active) in the assay on SK-MEL-2 melanoma; -52.1% (active) in the assay with EKVX NSCLC; -88.1% (active) in the assay on SN12C renal; -96.3% (active) in the assay with UO-31 renal; -49.7% (active) in the assay on TK-10 renal; -100% (active) in the assay with ACHN renal. Also, the growth is -59.7% (active) in the assay on CAKI-1 renal, 95.3% in the assay with A498 renal, 0.965% (active) in the assay on CCRF-CEM leukemia and 5.26% (active) in the assay on MOLT-4 leukemia.
`Cc1cc2c(cc1Cl)C(=O)/C(=C/c1ccc(F)cc1)O2`: the growth in the assay with SK-MEL-2 melanoma is 122%; in the assay with EKVX NSCLC, 90.8%; with SN12C renal it was 82.1%; with UO-31 renal, -80.7% (active); in the assay with TK-10 renal it was 125%; in the assay with ACHN renal it was 96.9%. The growth with CAKI-1 renal was 75.3%; in the assay on A498 renal, 149%; in the assay on CCRF-CEM leukemia it was 94.5%; in the assay with MOLT-4 leukemia it was 84.3%.
For the molecule `CCOP(=O)(OCCCl)c1nc(-c2ccc(C)cc2)oc1NCc1ccccc1` (stereo not given), the growth in the assay with SK-MEL-2 melanoma is 87%; in the assay on EKVX NSCLC, 67.2%; in the assay with SN12C renal, 70.4%; in the assay with UO-31 renal, 52.5%; in the assay with TK-10 renal it was 100%; with ACHN renal, 80%. In addition, the growth is 49.5% with CAKI-1 renal, 99.3% with A498 renal, 72.4% with CCRF-CEM leukemia and 43.6% with MOLT-4 leukemia.
Turning to `C#CCOc1cc(N(CC)CC)ccc1C(C(=O)NC(C)(C)C)N(C(=O)C1CCc2cc(F)ccc2O1)c1ccccc1F` (stereo not given), the growth was -39.4% (active) in the assay on SK-MEL-2 melanoma; 44.5% in the assay with EKVX NSCLC; 43.7% with SN12C renal; 23.3% in the assay with UO-31 renal; 45% in the assay on TK-10 renal; 18.7% in the assay on ACHN renal. Further, the growth with CAKI-1 renal is 22.4%; with A498 renal it was 33.3%; with CCRF-CEM leukemia, 31.8%; with MOLT-4 leukemia it was 5.25% (active).
Regarding `CN1CCN(/C(=N\c2sc(-c3ccccc3)nc2-c2ccccc2)c2ccccc2)CC1`, the growth in the assay on SK-MEL-2 melanoma is 115%; in the assay with EKVX NSCLC it was 81.3%; in the assay on SN12C renal it was 82.7%; in the assay on UO-31 renal, 82.4%; in the assay with TK-10 renal, 105%; in the assay on ACHN renal it was 95.3%. The growth was 72.7% with CAKI-1 renal, 122% in the assay on A498 renal, 57.3% with CCRF-CEM leukemia and 40.9% in the assay with MOLT-4 leukemia.
As for `CC(C)C(C(=O)O)n1c(O)c(/C=C2/C=c3cc4c(cc3=NC2=O)OCO4)sc1=S` (stereo not given), the growth in the assay on SK-MEL-2 melanoma was 104%; in the assay on EKVX NSCLC it was 99.3%; in the assay on SN12C renal, 96.6%; in the assay on UO-31 renal it was 78.2%; with TK-10 renal, 89.8%; with ACHN renal it was 111%. Further, the growth in the assay with CAKI-1 renal is 93%; with A498 renal, 102%; in the assay with CCRF-CEM leukemia, 106%; with MOLT-4 leukemia, 104%.
